Records with an inconclusive call do not appear. Calls of active or inactive are those of the source. The call rests on the fitted dose curve; in most records, active means well fitted curve in the direction sought with a large enough effect; inconclusive means small, poorly fitted or top-dose-only effect, or another doubt; inactive means no such curve, though single readings can be large; an effect the other way counts as inactive or inconclusive.

12 compounds from PubChem BioAssay (NCATS) can be followed below.

Assay [1] is described as follows: Quantitative High-Throughput drug screen in 47 multiple myeloma cell lines against the NCATS MIPE library collection: KMM1_JCRB cell viability assay (AID 1918960). Further: nearly all actives have a fitted effect of over 30% in size. Further: potency means the concentration at half of the fitted maximal effect. The method, boiled down: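 ATP readout (CellTiter-Glo), 48 h drug incubation, 37 °C/5% CO2, 500 cells per well; normalisation to DMSO (100%) and media-only (0%) controls.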
Assay [2] is described as follows: Quantitative High-Throughput drug screen in 47 multiple myeloma cell lines against the NCATS MIPE library collection: KHM11_PLB cell viability assay (AID 1918962). Further: nearly all actives have a fitted effect of over 35% in size. Further: potency means the concentration at half of the fitted maximal effect. The method, boiled down:
(§1)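 Myeloma cell lines, 500 cells per well, exposed to MIPE 4.0 library compounds for 48 h at 37C, 5% CO2. Viability from ATP by CellTiter-Glo luminescence; normalised to DMSO (100%) and media-only (0%) wells.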

Assay [3] can be described thus: Quantitative High-Throughput drug screen in 47 multiple myeloma cell lines against the NCATS MIPE library collection: JIM1_ECACC cell viability assay (AID 1918964). The method, boiled down: (§2)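 Steps: seed 500 cells per well; pin-transfer MIPE 4.0 library; incubate 48 h at 37C, 5% CO2, humidified; add CellTiter-Glo, 5 min room temperature; read luminescence.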
Assay [4] is described as follows: Quantitative High-Throughput drug screen in 47 multiple myeloma cell lines against the NCATS MIPE library collection: Karpas25_ECACC cell viability assay (AID 1918968; further: nearly all actives have a fitted effect of over 35% in size; further: potency means the concentration at half of the fitted maximal effect). Put shortly:
as §2

Assay [5] can be described thus: Quantitative High-Throughput drug screen in 47 multiple myeloma cell lines against the NCATS MIPE library collection: KMS27_JCRB cell viability assay (AID 1918970). Further: nearly all actives have a fitted effect of over 30% in size. Further: potency means the concentration at half of the fitted maximal effect. The method, boiled down:
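Myeloma cells (500 per well) were exposed to MIPE 4.0 compounds for 48 h at 37 °C, 5% CO2; viability was read as ATP luminescence with CellTiter-Glo, normalized to DMSO-only (100%) and media-only (0%) wells.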

A short description of assay [6]: Quantitative High-Throughput drug screen in 47 multiple myeloma cell lines against the NCATS MIPE library collection: NCIH929_DSMZ cell viability assay (AID 1918978). Further: nearly all actives have a fitted effect of over 35% in size. Further: potency means the concentration at half of the fitted maximal effect. The method, boiled down: (§3)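 500 cells/well per myeloma line exposed to pinned MIPE 4.0 compounds for 48 h at 37 °C, 5% CO2. Viability read as ATP by CellTiter-Glo luminescence, normalised to DMSO-only (100%) and media-only (0%) wells.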

Assay [7] is described as follows: Quantitative High-Throughput drug screen in 47 multiple myeloma cell lines against the NCATS MIPE library collection: JIM3_ECACC cell viability assay (AID 1918963; further: nearly all actives have a fitted effect of over 35% in size; further: potency means the concentration at half of the fitted maximal effect). The method, boiled down: as §1
Assay [8] is described as follows: Quantitative High-Throughput drug screen in 47 multiple myeloma cell lines against the NCATS MIPE library collection: INA6_PLB cell viability assay (AID 1918965; further: nearly all actives have a fitted effect of over 55% in size; further: potency means the concentration at half of the fitted maximal effect). Put shortly: as §1
A short description of assay [9]: Quantitative High-Throughput drug screen in 47 multiple myeloma cell lines against the NCATS MIPE library collection: JJN3_DSMZ cell viability assay (AID 1918966; further: nearly all actives have a fitted effect of over 50% in size; further: potency means the concentration at half of the fitted maximal effect). Put shortly: as §2
Assay [10] is described as follows: Quantitative High-Throughput drug screen in 47 multiple myeloma cell lines against the NCATS MIPE library collection: H1112_PLB cell viability assay (AID 1918967; further: nearly all actives have a fitted effect of over 30% in size; further: potency means the concentration at half of the fitted maximal effect). Put shortly:
as §2

Assay [11] is described as follows: Quantitative High-Throughput drug screen in 47 multiple myeloma cell lines against the NCATS MIPE library collection: KMS12BM_JCRB cell viability assay (AID 1918971). Further: nearly all actives have a fitted effect of over 35% in size. Further: potency means the concentration at half of the fitted maximal effect. Put shortly:
(§4)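 Relative luminescence from CellTiter-Glo served as the viability signal, referenced to DMSO-treated (100%) and cell-free medium (0%) controls. Treatment lasted 48 hours at 37C with 500 cells per well.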

Assay [12] can be described thus: Quantitative High-Throughput drug screen in 47 multiple myeloma cell lines against the NCATS MIPE library collection: KMS12PE_JCRB cell viability assay (AID 1918972). Further: nearly all actives have a fitted effect of over 30% in size. Further: potency means the concentration at half of the fitted maximal effect. The method, boiled down: as §1
Assay [13] can be described thus: Quantitative High-Throughput drug screen in 47 multiple myeloma cell lines against the NCATS MIPE library collection: KMS20_JCRB cell viability assay (AID 1918973). Further: nearly all actives have a fitted effect of over 45% in size. Further: potency means the concentration at half of the fitted maximal effect. Put shortly: as §2
A short description of assay [14]: Quantitative High-Throughput drug screen in 47 multiple myeloma cell lines against the NCATS MIPE library collection: KMS21BM_JCRB cell viability assay (AID 1918974). The settings on record: ATP luminescence, 48 h; viability: at 45.8 µM (top of the series) unless noted. Put shortly:
as §2

Assay [15] can be described thus: Quantitative High-Throughput drug screen in 47 multiple myeloma cell lines against the NCATS MIPE library collection: OCIMY1_PLB cell viability assay (AID 1918979). Further: nearly all actives have a fitted effect of over 35% in size. Further: potency means the concentration at half of the fitted maximal effect. Put shortly: as §3
The nature of assay [16]: Quantitative High-Throughput drug screen in 47 multiple myeloma cell lines against the NCATS MIPE library collection: MM1S_ATCC cell viability assay (AID 1918980). Further: nearly all actives have a fitted effect of over 45% in size. Further: potency means the concentration at half of the fitted maximal effect. The method, boiled down: as §3
The nature of assay [17]: Quantitative High-Throughput drug screen in 47 multiple myeloma cell lines against the NCATS MIPE library collection: KMS26_JCRB cell viability assay (AID 1918975). Further: nearly all actives have a fitted effect of over 45% in size. Further: potency means the concentration at half of the fitted maximal effect. Put shortly: as §4
A short description of assay [18]: Quantitative High-Throughput drug screen in 47 multiple myeloma cell lines against the NCATS MIPE library collection: MMM1_PLB cell viability assay (AID 1918976). Further: nearly all actives have a fitted effect of over 35% in size. Further: potency means the concentration at half of the fitted maximal effect. The method, boiled down:
as §3

Assay [19] in a line: Quantitative High-Throughput drug screen in 47 multiple myeloma cell lines against the NCATS MIPE library collection: MOLP8_DSMZ cell viability assay (AID 1918977). Further: nearly all actives have a fitted effect of over 45% in size. Further: potency means the concentration at half of the fitted maximal effect. Put shortly: as §3

`Cc1cnc(-c2cnc(NCCNc3ccc(C#N)cn3)nc2-c2ccc(Cl)cc2Cl)[nH]1`: the Potency result in assay [1], in assay [3] and in [5] was “inactive” in each case. Besides, the Potency in [2] was 16.6 µM (active); in assay [4], 5.9 µM (active); in [6] it was 10.5 µM (active).

Take `O=C(NCCCNc1nc(Nc2cccc(NC(=O)N3CCCC3)c2)ncc1I)c1cccs1`: the Potency result in [1], in assay [5], in assay [12] and in [14] was “inactive” in each case. In addition, the Potency is 1.32 µM (active) in assay [2]; 5.26 µM (active) in assay [7]; 0.662 µM (active) in assay [8]; 16.6 µM (active) in [9]; 9.35 µM (active) in assay [10]; 5.26 µM (active) in assay [4]. For the same compound, the Potency in assay [11] is 18.7 µM (active); in [13] it was 3.32 µM (active); in assay [6], 5.9 µM (active); in assay [15] it was 18.7 µM (active); in assay [16], 18.7 µM (active).

Consider `CC1(C)CCC(c2ccc(Cl)cc2)=C(CN2CCN(c3ccc(C(=O)NS(=O)(=O)c4ccc(N[C@H](CCN5CCOCC5)CSc5ccccc5)c(S(=O)(=O)C(F)(F)F)c4)cc3)CC2)C1`, for which the Potency is 1.87 µM (active) in assay [1]; 6.62 µM (active) in assay [2]; 5.9 µM (active) in [8]; 9.35 µM (active) in assay [9]; 0.833 µM (active) in assay [4]; 0.0148 µM (active) in assay [5]. Moreover, the Potency in [11] was 0.332 µM (active); in assay [12], 0.0105 µM (active); in assay [17], 0.105 µM (active); in [18], 0.0935 µM (active); in [6], 13.2 µM (active); in assay [15], 7.43 µM (active). Moreover, the Potency in [16] is 0.332 µM (active).

Regarding `c1cc(-c2cnn3cc(-c4ccc(OCCN5CCCCC5)cc4)cnc23)ccn1`, the Potency result in assay [1], in assay [5] and in assay [12] was “inactive” in each case. Besides, the Potency in assay [2] was 1.48 µM (active); in assay [7] it was 3.72 µM (active); in assay [8], 1.87 µM (active); in assay [9], 8.33 µM (active); in [10] it was 2.96 µM (active); in assay [4], 2.96 µM (active). The Potency in [11] was 16.6 µM (active); in assay [13], 2.35 µM (active); in [17] it was 16.6 µM (active); in assay [15], 26.4 µM (active); in assay [16], 16.6 µM (active).

Take `Nc1nccc(Oc2ccc(NC(=O)c3c[nH]cc(-c4ccc(F)cc4)c3=O)cc2F)c1Cl`: the Potency in assay [1] was 2.96 µM (active); in assay [2], 18.7 µM (active); in assay [7] it was 26.4 µM (active); in assay [8], 18.7 µM (active); in [9], 20.9 µM (active); in assay [10], 20.9 µM (active). For the same compound, the Potency in assay [4] is 16.6 µM (active); in assay [11], 16.6 µM (active); in [17], 33.2 µM (active); in assay [18] it was 23.5 µM (active); in [19], 20.9 µM (active); in assay [16], 1.18 µM (active). Further, the Potency result in assay [12] is “inactive”.

For the compound `CC1COC2(CCN(c3nc(=O)c4cc(C(F)(F)F)cc([N+](=O)[O-])c4s3)CC2)O1` (stereo unspecified), the Potency entry in assay [1], in assay [7], in assay [3], in [8], in assay [9] and in [10] was “inactive” each time. The Potency result in assay [4], in assay [11] and in assay [15] was “inactive” each time.

Regarding `CN1c2cc(O)c(N=NC(N)=O)cc2CC1S(=O)(=O)O` (stereo unspecified), the Potency entry in assay [1], in assay [7], in assay [3], in assay [8], in assay [4] and in assay [5] was “inactive” in each case. Besides, the Potency entry in assay [11], in assay [12], in [13], in assay [17], in assay [19] and in assay [6] was “inactive” in each case.

Take `CNC(=O)c1ccc(-c2cnc3ncc(Cc4ccc5ncccc5c4)n3n2)cc1F`: the Potency result in [1], in assay [2], in assay [7], in assay [17], in [15] and in assay [16] was “inactive” throughout. Moreover, the Potency in assay [9] was 5.9 µM (active).

`COc1ccc(C=Cc2cc(OC)c(OC)c(OC)c2)cc1O`: the Potency entry in [1], in [2], in assay [7], in assay [3], in assay [10] and in assay [4] was “inactive” in each case. Also, the Potency result in [5], in assay [12], in assay [14], in assay [18], in [6] and in [15] was “inactive” throughout.

As to `CCCCCCCCCC(=O)N[C@@H](Cc1c[nH]c2ccccc12)C(=O)N[C@H](CC(N)=O)C(=O)N[C@@H](CC(=O)O)C(=O)N[C@@H]1C(=O)NCC(=O)N[C@@H](CCCN)C(=O)N[C@@H](CC(=O)O)C(=O)N[C@H](C)C(=O)N[C@@H](CC(=O)O)C(=O)NCC(=O)N[C@H](CO)C(=O)N[C@@H]([C@@H](C)CC(=O)O)C(=O)N[C@@H](CC(=O)c2ccccc2N)C(=O)O[C@@H]1C`, the Potency entry in assay [1], in assay [2], in [7], in assay [3], in assay [4] and in assay [5] was “inactive” each time. In addition, the Potency entry in assay [11], in assay [12], in assay [19], in assay [6] and in assay [15] was “inactive” in each case.

With `COc1cc2c(Oc3ccc4[nH]c(C)cc4c3F)ncnc2cc1OCCCN1CCCC1`, the Potency in assay [1] is 2.35 µM (active); in assay [2], 4.69 µM (active); in assay [7] it was 9.35 µM (active); in [8], 9.35 µM (active); in assay [9], 20.9 µM (active); in [10] it was 8.33 µM (active). For the same compound, the Potency in assay [4] is 5.9 µM (active); in [11], 29.6 µM (active); in [12], 2.64 µM (active); in assay [13], 2.96 µM (active); in assay [17], 29.6 µM (active); in assay [18] it was 23.5 µM (active). The Potency is 7.43 µM (active) in assay [6], 26.4 µM (active) in assay [15] and 18.7 µM (active) in assay [16].

For the compound `CC(C)Nc1cc(C(F)(F)F)cc2nc(NC(=O)c3cccnc3)nn12`, the Potency entry in assay [1], in assay [7], in assay [3], in assay [4], in [5] and in [12] was “inactive” each time. The Potency result in assay [6] and in [15] was “inactive” throughout. Also, the Potency in [18] was 1.87 µM (active).
